# The campaign covered roughly 310,000 compounds. About 1,300 (0.42%) were called active.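 How the source made its calls: active means B-score of calcium response area above 5 SD of library B-scores, with initial fluorescence ratio within 5 SD of library; inactive means the rest.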 The sample as a whole holds a higher share of actives than the screen did.
# Biological target: Short transient receptor potential channel 4 (Mus musculus) (UniProt Q9QUQ5)
# Assay: TRPC4 channel potentiators under submaximal DAMGO – cell-based, mouse TRPC4beta, HEK293 mu-opioid, Fluo-4 calcium, primary screen (AID 2227);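 on B-score: B-score of integrated fluorescence ratio over time as area under calcium response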
# Conditions: DAMGO EC20, Fluo-4 Ca2+ flux, at 10 µM; hits give high values
# Sequence of Short transient receptor potential channel 4 (Mus musculus) (Q9QUQ5 whole entry, looked up): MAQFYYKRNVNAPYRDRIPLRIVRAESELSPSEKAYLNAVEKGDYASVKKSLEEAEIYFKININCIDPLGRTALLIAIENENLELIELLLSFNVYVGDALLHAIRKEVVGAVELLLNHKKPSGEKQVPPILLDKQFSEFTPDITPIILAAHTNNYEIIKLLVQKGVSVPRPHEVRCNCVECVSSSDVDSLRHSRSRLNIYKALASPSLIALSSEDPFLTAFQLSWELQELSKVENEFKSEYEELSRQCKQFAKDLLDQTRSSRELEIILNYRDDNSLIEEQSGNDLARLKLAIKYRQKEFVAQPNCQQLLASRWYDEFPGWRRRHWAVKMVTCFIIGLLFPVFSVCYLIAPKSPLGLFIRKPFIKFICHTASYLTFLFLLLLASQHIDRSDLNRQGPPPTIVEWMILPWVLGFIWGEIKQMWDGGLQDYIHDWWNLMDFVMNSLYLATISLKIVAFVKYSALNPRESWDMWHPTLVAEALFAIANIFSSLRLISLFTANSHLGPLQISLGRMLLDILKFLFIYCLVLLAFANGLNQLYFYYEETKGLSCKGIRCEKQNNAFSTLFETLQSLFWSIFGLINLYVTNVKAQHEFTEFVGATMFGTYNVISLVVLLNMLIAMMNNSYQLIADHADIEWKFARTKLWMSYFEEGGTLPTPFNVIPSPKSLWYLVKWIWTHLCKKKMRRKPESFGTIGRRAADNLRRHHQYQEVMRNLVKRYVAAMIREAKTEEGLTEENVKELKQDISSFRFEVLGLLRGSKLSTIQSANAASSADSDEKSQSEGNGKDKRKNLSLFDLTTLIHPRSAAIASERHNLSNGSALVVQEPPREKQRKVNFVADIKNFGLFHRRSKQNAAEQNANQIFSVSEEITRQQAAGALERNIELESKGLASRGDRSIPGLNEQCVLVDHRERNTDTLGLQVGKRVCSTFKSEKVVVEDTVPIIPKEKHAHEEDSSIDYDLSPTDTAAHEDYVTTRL
row,SMILES,B-score
1,CCCCn1c(=S)[nH]c2ccccc2c1=O,inactive
2,O=C(c1ccc(NS(=O)(=O)c2ccc3[nH]c(=O)[nH]c3c2)cc1)N1CCCCC1,inactive
3,Clc1ccc(CN2CCN(/N=C/c3cccnc3)CC2)cc1,12 (active)
4,C=CCN(Cc1nc(-c2cc(OC)c3c(c2)OCO3)oc1C)C1CCS(=O)(=O)C1 (configuration not stated),inactive
5,Cc1cccc(N2C(=O)SC(SC(=Nc3ccccc3)Nc3ccccc3)C2=O)c1 (configuration not stated),inactive
6,CC[C@@H](C)[C@H](NC(=O)CCc1c(C)c2cc3c4c(oc3c(C)c2oc1=O)CCCC4)C(=O)O,inactive
7,CC(OC(=O)CCCc1c[nH]c2ccccc12)C(=O)Nc1ccc(S(N)(=O)=O)cc1 (configuration not stated),inactive
8,COc1ccc(OCCn2ccnc2C)cc1,inactive
9,COCCNC(=S)N1CCC(NC(=O)C23CC4CC(CC(C4)C2)C3)CC1,inactive
10,CCOc1ccccc1NC(=S)NC(=O)CCc1ccccc1,inactive
11,Cc1ccccc1CC1(CO)CCCN(Cc2ccc3c(c2)OCCO3)C1 (configuration not stated),inactive
12,NC(=O)C1(N2CCCCC2)CCN(C(=O)c2ccc(C#Cc3ccccc3)o2)CC1,inactive
13,C[C@]12C=CC(=O)C=C1CC[C@@H]1[C@@H]2C(=O)C[C@@]2(C)[C@H]1CC[C@]2(O)C(=O)CO,inactive
14,CCOc1ccc(S(=O)(=O)NCCCn2ccnc2)cc1NC(C)=O,inactive
15,Cc1ccc(S(=O)(=O)N2CCN(Cc3cccc(C)c3O)CC2)cc1,inactive
16,CCCCCOc1ccc(CSC2=NCCN2)cc1[N+](=O)[O-],inactive
17,CC1CCCCC1NC(=O)CO/N=C/c1ccc(OC(F)F)cc1 (configuration not stated),inactive
18,CCOc1ccc(Nc2nc(Cc3nnc(SCC(=O)c4ccc(C)cc4)o3)cs2)cc1,30 (active)
19,O=C(O)c1cc2ccccc2c(=O)s1,inactive
20,COC(=O)c1ccc(C(=O)OC)c(NC(=S)N2CCN(c3cc(Cl)ccc3C)CC2)c1,inactive
21,O=S(=O)(c1ccccc1)c1nc(Cc2ccccc2)oc1N1CCOCC1,inactive

row,SMILES,B-score
1,Cc1cccc(NC(=O)c2cc([N+](=O)[O-])ccc2N2CCN(C)CC2)c1,21 (active)
2,O=C1c2ccccc2C(=O)c2c1cccc2N1CCN(Cc2ccccc2)CC1,14 (active)
3,OCCNc1nc2ccccc2n1-c1ncnc2sc3c(c12)CCC3,inactive
4,O=C(c1cc(Cl)cc(Cl)c1)N1CCC(=O)N(C(COCc2ccccc2)Cc2ccccc2)CC1 (configuration not stated),12 (active)
5,N=c1c2c3c(sc2ncn1CCCN1CCOCC1)CCCCC3,inactive
6,CN1CCN(c2ccc(CNS(=O)(=O)c3cccc(F)c3)cc2)CC1,inactive
7,COc1ccc(-c2cc(C(=O)N3CCN(Cc4ccc5c(c4)OCO5)CC3)on2)cc1OC,inactive
8,CN1CCC(=O)N([C@H](CO)Cc2ccccc2)CC1,inactive
9,O=C(NCc1ccccc1)c1ccc(S(=O)(=O)Nc2cccc(C(F)(F)F)c2)cc1,17 (active)
10,O=C(c1ccco1)N1CCN(C(=O)C2CCCN(S(=O)(=O)c3cccc4nsnc34)C2)CC1 (configuration not stated),inactive
11,N#Cc1cccc(OC(=O)c2ccc3c(=O)n4c(nc3c2)CCC4)c1,inactive
12,CCn1cc(C(=O)N2CCN(Cc3ccc4c(c3)OCO4)CC2)c2cc(OC)c(OC)cc2c1=O,inactive
13,Cc1ccc(-c2nnn(CC(=O)N(Cc3ccco3)C(C(=O)NC(C)(C)C)c3ccncc3)n2)o1 (configuration not stated),inactive
14,CCOC(=O)C1=C(c2ccc(OC)cc2)C(=O)c2ccccc2C1=O,inactive
15,CN(C)CCCNC(=O)/C=C/c1ccc(OCc2c(F)cccc2Cl)cc1,16 (active)
16,CCC(C)Sc1nc2c(cnn2-c2ccc(F)cc2)c(=O)[nH]1 (configuration not stated),inactive
17,COc1ccccc1NC(=O)Nc1nc(CC(=O)Nc2ccccc2F)cs1,inactive
18,O=[N+]([O-])c1cc(S(=O)(=O)CCCN2CCOCC2)ccc1F,inactive
19,CCOc1cc(C(=S)N2CCOCC2)ccc1O,inactive
20,CCCCN(CC)C(=O)C1CCCN(S(=O)(=O)c2cccc3nsnc23)C1 (configuration not stated),inactive
21,C/C(=N\N1CCN(Cc2ccc(C)cc2)CC1)c1ccco1,inactive

row,SMILES,B-score
1,CC(Sc1nn(-c2ccc(Cl)cc2)c(=S)s1)C(=O)NCC1CCCO1 (configuration not stated),inactive
2,CCCCN(C)CCNC(=O)C1CCCN(S(=O)(=O)c2cccc3nsnc23)C1 (configuration not stated),25 (active)
3,C=CCNC(=O)CC12CC3CC(C1)CC(CC(=O)NCC=C)(C3)C2,inactive
4,COC(=O)c1c(CCl)noc1C(=O)NC(C)C,inactive
5,Cc1sc2nc(SCCO)n(-c3ccccc3)c(=O)c2c1C,inactive
6,O=C(CN1CCN(C(=O)c2ccco2)CC1)Nc1ccc2c(c1)OCO2,inactive
7,Cc1cccc(Cn2c(N3CCN(c4ccccc4)CC3)nc3c2c(=O)n(C)c(=O)n3C)c1,41 (active)
8,O=C(c1ccc(F)cc1)c1c[nH]c(C(=O)NCc2cccnc2)c1,inactive
9,COC(=O)Cc1csc(/N=C/c2c(O)n(-c3cccc(C(F)(F)F)c3)c(=O)c3ccccc23)n1,inactive
10,Cc1ccc(N2C(=O)C(NC(=O)c3c(F)cccc3F)(C(F)(F)F)C3=C2CC(C)(C)CC3=O)cc1 (configuration not stated),119 (active)
11,Cc1ccc(/C=N/NC(=S)NC2CCCCC2)o1,35 (active)
12,CCOC(=O)NN1C(=O)c2ccccc2NC1c1ccccc1O (configuration not stated),inactive
13,COCCCNC(=S)NC(=O)c1ccccc1,inactive
14,N#Cc1ncc(C(F)(F)F)cc1Oc1cccnc1,inactive
15,O=C1c2cccc3cccc(c23)N1CN1CCN(c2ccccn2)CC1,10 (active)
16,CCn1cc(C(=O)NCC(=O)NC(C)(C)CO)c(=O)c2cc3c(cc21)OCO3,inactive
17,Cc1cccc(NC(=O)c2cccc(S(=O)(=O)N3CCCC3)c2)n1,inactive
18,CCCCCCCNc1nc(Cl)nc(NCCO)n1,inactive
19,O=S(=O)(Nc1cccc(-n2cnnn2)c1)c1cnc(Cl)c(Cl)c1,inactive
20,CSc1ccccc1NC(=O)CN(C)CC(=O)Nc1ccc(Cl)cc1[N+](=O)[O-],inactive
21,CCC(=O)/C(=C(/O)c1ccccc1)c1nc2ccccc2[nH]1,inactive

row,SMILES,B-score
1,CCOc1ccc(N2C(=O)/C(=C/c3ccc(C)o3)N(C)C2=S)cc1,inactive
2,Cc1ccc(CN(CC(=O)NC2CCCCC2)C(=O)c2csnn2)cc1,inactive
3,CN(C)CCNc1ccc(-c2n[nH]c(=O)c3ccccc23)cc1[N+](=O)[O-],inactive
4,C(=N\n1cnnc1)/c1cccnc1,inactive
5,O=C(Nc1cccc(F)c1)c1coc(=O)c(Br)c1,inactive
6,C=C(C)COc1ccc(-c2ncncc2-c2ccc(OC)cc2)c(O)c1,inactive
7,Cc1cc(-c2ccccc2)n2nc(C)c(-c3ccccc3)c2n1,inactive
8,CC(=O)c1ccccc1OCc1ccc(C(=O)c2ccccc2)cc1,inactive
9,FC(F)(F)COc1nc(N2CCCCC2)nc(N2CCNCC2)n1,27 (active)
10,Cc1ccc(Cl)cc1N1CCN(C(=O)c2cccc3c(=O)c(C)c(-c4ccccc4)oc23)CC1,24 (active)
11,COC(=O)c1c(NC(=O)CN2CCN(S(=O)(=O)c3ccccc3[N+](=O)[O-])CC2)sc2c1CCC(C)C2 (configuration not stated),inactive
12,CC1(C)CC(=O)C(N=Nc2c(F)cccc2F)=C(O)C1,inactive
13,CCN(CC)CCOCCOc1ccc(Cl)c2ccccc12,21 (active)
14,O=C(O)c1ccc(Cn2c(=S)[nH]c3cc(Cl)ccc3c2=O)cc1,inactive
15,CC(=O)C12CC(C)=C(C)CC1CC1C3CCC4=CC(=O)CCC4(C)C3CCC12C (configuration not stated),11 (active)
16,COc1ccc(/C=C2/S/C(=N/N=C3\CC4CCC3(C)C4(C)C)NC2=O)cc1 (configuration not stated),inactive
17,CN1CCN(CCCCOc2cccc3ccccc23)CC1,inactive
18,CCn1cc(C(=O)N2CC=C(c3ccccc3)CC2)c(=O)c2ccc(C)nc21,inactive
19,O=C(NCc1cccc(C(F)(F)F)c1)c1cccc(S(=O)(=O)N2CCN(Cc3ccccc3)CC2)c1,inactive
